Rows were chosen to be rich in hits. Some 8% of all compounds tested hit in one or more screens of this group.
HCV inhibitor = inhibitors of hepatitis C virus infection; Huh7.5.1 HCVcc-Cre infection, luciferase reporter, 44 h; Potency, µM (doses to about 41.8 µM), inactives show at the highest dose activity change, negative = inhibition, hits mostly inhibitors; 340,000 compounds, 3.4% hits; active means well fitted inhibition curve with a large enough effect; inconclusive means small, poorly fitted or top-dose-only effect, or another doubt; inactive means no such curve, though single readings can be large or run the other way; further: potency means the concentration at half of the fitted maximal effect; on the % scale 0 is the no-effect control and ±100 the full control effect
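Antiviral activity was scored by luciferase reporter output from cells infected with HCVcc-Cre (~0.5 moi) in presence of compound, 44 h infection period, cells seeded 1,000/well 4 h prior.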
HCMV antiviral = inhibitors of human cytomegalovirus; AID 1259415; activity change, negative = inhibition, % at 57.5 µM; 410,000 compounds, 4.5% hits; HFF cells, HCMV-luciferase reporter, 72 h; active compounds read low; in the data active means activity change below about -60%; inconclusive means no clear call, values can overlap the other calls; inactive means above about -39%; further: on the % scale 0 is the no-effect control and ±100 the full control effect
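Two compound doses tested in HFFs infected with HCMV-luciferase, MOI 1 PFU/cell, 72 h at 37C. Lysate luminescence read with OneGlo; data normalized against buffer-only and 10uM Salinomycin inhibitor controls.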
Marburg entry inh = inhibitors of Marburg virus binding or cell entry | Marburg virus pseudotyped entry inhibition, cell reporter | Potency, µM (top dose mostly 37.8 µM), without a hit: at the highest dose activity change, negative = inhibition, hits mostly inhibitors | 300,000 compounds, 1.8% hits; calls by dose curve; tested in HEK293 cells; further: potency means the concentration at half of the fitted maximal effect; on the % scale 0 is the no-effect control and ±100 the full control effect
FMDV antiviral = blocks foot and mouth disease virus; FMDV antiviral cell-based qHTS; Potency, µM (series often up to 57.9 µM), without a hit: at the top dose activity change, negative = inhibition, hits mostly inhibitors; 410,000 compounds, 1.2% hits; calls by dose curve; tested in HEK293T cells; further: read-out not given here; potency means the concentration at half of the fitted maximal effect; on the % scale 0 is the no-effect control and ±100 the full control effect; nearly all actives have a fitted effect of over 45% in size
LASV entry inh = blocks Lassa virus binding to or entry into cells; 300,000 compounds, 1.2% hits; Potency, µM (highest dose often 37.9 µM), for the others: at the highest dose activity change, negative = inhibition, most hits filed as inhibitors; Lassa virus pseudotype entry inhibition, cell reporter; calls by dose curve; tested in HEK293 cells; further: potency means the concentration at half of the fitted maximal effect; on the % scale 0 is the no-effect control and ±100 the full control effect; nearly all actives have a fitted effect of over 50% in size
SARS PLP yeast = SARS-CoV PLP inhibition in yeast | S. cerevisiae expressing SARS-CoV PLpro, growth rescue | Potency, µM (doses to about 32.9 µM), for inactives: top-dose activity, positive = growth rescue, actives largely listed as activators | 330,000 compounds, 0.19% hits; calls by dose curve; further: potency means the concentration at half of the fitted maximal effect; 0% is about no effect; nearly all actives have a fitted effect of over 55% in size
Numbers without * were called inactive; [ ] = another dose, or the depositor's remark.

For Cc1cc2ccccc2n1CCNC(=O)c1ccc(Br)cc1 the results were HCMV antiviral inconclusive, Marburg entry inh 2%[46.1 µM], FMDV antiviral -7% and LASV entry inh -13%[46.1 µM].
CCOc1ccc(N(CC(=O)Nc2ccccc2C)S(=O)(=O)c2c(C)noc2C)cc1 was read as HCV inhibitor -26%, HCMV antiviral -69*, Marburg entry inh 3%, FMDV antiviral -21% and SARS PLP yeast 1%.
Screening O=[N+]([O-])c1ccc(/C=N/Nc2ccc3ccccc3c2)o1 returned HCV inhibitor -9%, HCMV antiviral -72*, Marburg entry inh -11%, FMDV antiviral -17%, LASV entry inh 3% and SARS PLP yeast -33%.
`CCc1ccc2occ(CC(=O)Nc3c(C(=O)c4ccccc4)oc4ccccc34)c2c1` gave HCMV antiviral -4, Marburg entry inh 15%[46.1 µM], FMDV antiviral -15% and LASV entry inh 4%[46.1 µM].
For CN(C)c1cccc(C(=O)Nc2ccc3nc4n(c(=O)c3c2)CCCCC4)c1 the results were HCV inhibitor inconclusive, HCMV antiviral 3, FMDV antiviral 0% and SARS PLP yeast -5%.
`CN1CCN(C2=Nc3ccccc3Oc3ccc(Cl)cc32)CC1` gave HCV inhibitor 0%[8.37 µM], HCMV antiviral -22, Marburg entry inh 12µM*, FMDV antiviral -20%, LASV entry inh -27% and SARS PLP yeast -3%.
CCOc1ccc(C(=O)Nc2ccc3nc(SCC(=O)N4CCOCC4)sc3c2)cc1 was read as HCMV antiviral -24, Marburg entry inh -2%[46.1 µM], FMDV antiviral inconclusive and LASV entry inh 16%[46.1 µM].
CCOC(=O)c1cccc(NC(=O)COc2ccc3c(C)cc(=O)oc3c2)c1 was read as HCMV antiviral -25, FMDV antiviral 1% and LASV entry inh 21%[46.1 µM].
Screening CCn1c2ccccc2c2cc(NC(C)=O)ccc21 returned HCV inhibitor inconclusive, HCMV antiviral 69, Marburg entry inh 18%[46.1 µM], FMDV antiviral -14%, LASV entry inh 14% and SARS PLP yeast -3%.
Screening C=CCn1c(C)cc(C(=O)COC(=O)/C=C/c2ccc(OC)cc2)c1C returned HCV inhibitor inconclusive, HCMV antiviral 15, Marburg entry inh 22%, FMDV antiviral 1%, LASV entry inh -24% and SARS PLP yeast -4%.
`O=C(c1ccccc1Cl)N1CCN(Cc2ccc3c(c2)OCO3)CC1` gave HCV inhibitor inconclusive, HCMV antiviral -3, FMDV antiviral inconclusive and SARS PLP yeast 1%.
For COc1ccc(/C=C/C(=O)NC(C)CCc2ccccc2)cc1 (stereo not given) the results were HCV inhibitor -2%, HCMV antiviral -60*, Marburg entry inh 17%, FMDV antiviral 7%, LASV entry inh -5% and SARS PLP yeast -30%.
Screening O=C(COc1ccccc1-c1ccccc1)N/N=C/c1ccncc1 returned HCV inhibitor inconclusive, HCMV antiviral -38, Marburg entry inh inconclusive, FMDV antiviral inconclusive, LASV entry inh 23% and SARS PLP yeast -6%.
Screening Cn1ncc([N+](=O)[O-])c1C(=O)Nc1ccn(Cc2ccccc2F)n1 returned HCMV antiviral -62*, Marburg entry inh 3%, FMDV antiviral -19%, LASV entry inh -13%[14.3 µM] and SARS PLP yeast -2%.
CCCN(CCC)CCNC(=O)c1sc2nc3n(c(=O)c2c1C)CCCCC3 was read as HCMV antiviral -17, FMDV antiviral -15% and LASV entry inh -16%[46.1 µM].
N=C(N)S/C=C\C(=O)O was read as FMDV antiviral 6%.
Screening CCc1noc(C)c1C(=O)Nc1nc2c(C)cc(C)cc2s1 returned HCV inhibitor 11µM*, HCMV antiviral -4, Marburg entry inh inconclusive, FMDV antiviral -2%, LASV entry inh 9% and SARS PLP yeast -18%.

Source: PubChem BioAssay (National Center for Advancing Translational Sciences (NCATS))
